# In article PMC8384837, “Expanding the binding specificity for RNA recognition by a PUF domain”:
# Target: PUM1 PUF domain R5-GRL (Homo sapiens, UniProt Q14671 828-1176, C1007G;Q1011L)
# Test: yeast three-hybrid, YBZ-1, SC-Leu-His + 0.5 mM 3-AT, 4 days
# Conditions: tags: N-Gal4 AD-HA kept; label: inside an RPR1-promoter hybrid RNA with tandem MS2 sites; ssRNA
# How it was run: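 Sequencing with Illumina followed PCR amplification of the repeat regions from transformants grown four days on SC-Leu (input) or SC-Leu-His + 0.5 mM 3-AT (selection). The transformants were strain YBZ-1 with a LexA–MS2 coat fusion and a HIS3 reporter, carrying Pumilio-1 PUF domain libraries and matching RNA elements. The interaction score is the log change in variant frequency from input to selection, computed in log2 with a pseudocount of 1 for absent variants.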
# Sequence of PUM1 PUF domain R5-GRL (Q14671 828-1176 C1007G/Q1011L): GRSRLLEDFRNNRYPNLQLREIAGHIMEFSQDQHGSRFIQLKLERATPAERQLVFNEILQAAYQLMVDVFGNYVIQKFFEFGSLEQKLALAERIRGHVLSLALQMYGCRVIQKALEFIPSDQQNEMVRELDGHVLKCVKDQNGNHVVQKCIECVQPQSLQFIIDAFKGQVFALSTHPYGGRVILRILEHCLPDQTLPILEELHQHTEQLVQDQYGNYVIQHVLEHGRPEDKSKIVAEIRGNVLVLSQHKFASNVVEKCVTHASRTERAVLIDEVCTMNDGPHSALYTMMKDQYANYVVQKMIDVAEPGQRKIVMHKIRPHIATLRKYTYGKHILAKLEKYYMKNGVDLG
row,Sequence,binding signal
1,GGCUAGAACUAGUGGAUCCCCCGGCGCCCGGCGGCUCGAGCCCGGGUAAGUGUUAAUAGUCUGCAUGCCGCCGGGCGCCAUGCCUGCAGGUCGACUCUAGAAAACAUG,2.5 log2 enrichment (interaction score)
2,GGCUAGAACUAGUGGAUCCCCCGGCGCCCGGCGGCUCGAGCCCGGGUAAGUGUGAAUAGUCUGCAUGCCGCCGGGCGCCAUGCCUGCAGGUCGACUCUAGAAAACAUG,1.44 log2 enrichment (interaction score)
3,GGCUAGAACUAGUGGAUCCCCCGGCGCCCGGCGGCUCGAGCCCGGGUAAGUGUAAAUAGUCUGCAUGCCGCCGGGCGCCAUGCCUGCAGGUCGACUCUAGAAAACAUG,3.74 log2 enrichment (interaction score)
